Here are results for seven compounds from the supplement of paper PMC10933113.

In this test the test system is KeratinoSens (HaCaT ARE-luciferase) cells. Briefly: Nrf2/ARE luciferase activation call in qHTS KeratinoSens assay (1 = active, 0 = inactive).
As for `COc1ccc(CN(CCN(C)C)c2ccccn2)cc1.O=C(O)/C=C\C(=O)O`, the “Nrf2/ARE luciferase activation call” value was “not active ARE inducer (skin sensitizer alert) (inactive)”. Regarding `CCCCn1cc[n+](C)c1C.O=S(=O)([O-])C(F)(F)F`, the “Nrf2/ARE luciferase activation call” value was “not active ARE inducer (skin sensitizer alert) (inactive)”. Turning to `CCCC[N+]1(C)CCCCC1.O=S(=O)([O-])C(F)(F)F`, the “Nrf2/ARE luciferase activation call” value is “not active ARE inducer (skin sensitizer alert) (inactive)”. In the case of `CN1CCC(=C2c3ccccc3Sc3ccccc32)CC1.O=C(O)/C=C\C(=O)O` it was “not active ARE inducer (skin sensitizer alert) (inactive)”.

On to `CCC1=C[C@@H]2C[N@](C1)Cc1c([nH]c3ccccc13)[C@@](C(=O)OC)(c1cc3c(cc1OC)N(C)[C@H]1[C@@](O)(C(=O)OC)[C@H](OC(C)=O)[C@]4(CC)C=CCN5CC[C@]31[C@@H]54)C2.O=C(O)C(O)C(O)C(=O)O.O=C(O)C(O)C(O)C(=O)O`, for which the “Nrf2/ARE luciferase activation call” value was “active ARE inducer (skin sensitizer alert)”.

For the compound `Cc1ccccc1C(OCCN(C)C)c1ccccc1.O=C(O)CC(O)(CC(=O)O)C(=O)O` (configuration not stated), the “Nrf2/ARE luciferase activation call” value is “not active ARE inducer (skin sensitizer alert) (inactive)”.

For `CN(CCOc1ccc(CC2SC(=O)NC2=O)cc1)c1ccccn1.O=C(O)/C=C\C(=O)O` (configuration not stated), the “Nrf2/ARE luciferase activation call” value is “not active ARE inducer (skin sensitizer alert) (inactive)”.
